The list is not random: actives were taken first. Their share in the collection is about 4.7%.
TRHR agonist – qHTS for Small Molecule Agonists and Allosteric Enhancers of Human TRH Receptor: Primary Screen for Agonists; Thyrotropin-releasing hormone receptor (Homo sapiens), P34981; AID 493084, 2011; TRHR cells, calcium flux fluo-8, FDSS agonist mode; 360,000 tested, 0.18% active; activation, % at 2 µM
Target sequence (P34981 whole entry, looked up): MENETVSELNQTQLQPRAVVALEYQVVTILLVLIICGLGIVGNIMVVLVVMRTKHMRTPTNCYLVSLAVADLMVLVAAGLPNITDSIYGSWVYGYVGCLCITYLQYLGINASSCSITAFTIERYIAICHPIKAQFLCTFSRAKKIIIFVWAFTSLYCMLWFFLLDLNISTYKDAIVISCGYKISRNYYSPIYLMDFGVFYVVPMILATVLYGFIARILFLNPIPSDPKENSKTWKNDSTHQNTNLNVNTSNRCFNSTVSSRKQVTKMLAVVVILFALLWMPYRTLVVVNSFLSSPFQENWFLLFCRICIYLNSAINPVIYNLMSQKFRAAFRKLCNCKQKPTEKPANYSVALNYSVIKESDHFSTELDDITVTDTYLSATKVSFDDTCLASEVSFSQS
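Agonist-mode FDSS calcium read (Ex 480/Em 530, 1 s cycles) in 1536-well TRHR cells with fluo-8 dye, after 10-cycle baseline and 23 nL compound addition; TRH at EC20 (10 nM final) added afterwards for the enhancer phase.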
TRHR enhancer – qHTS for Small Molecule Agonists and Allosteric Enhancers of Human TRH Receptor: Primary Screen for Enhancers; Thyrotropin-releasing hormone receptor (Homo sapiens), P34981; TRHR cells, fluo-8 calcium fluorescence, EC20 TRH enhancement; 360,000 tested, 0.66% active; enhancement, % at 2 µM; AID 493056, 2011; in the data active = enhancement above about 30%
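TRHR-expressing cells loaded with fluo-8 calcium dye were read kinetically (ex 480/em 530) during compound addition, then stimulated with an EC20 of TRH (10 nM final). Enhancement of the Gq-mediated intracellular calcium response was scored.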
D1 ag – Allosteric Agonists of the Human D1 Dopamine Receptor: qHTS; D(1A) dopamine receptor (Homo sapiens), P21728; 360,000 tested, 1% active; HEK293 T-REx D1 cells, calcium flux, agonist mode; activation, % at 2 µM
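Inducible HEK293 T-REx D1 cells, force-coupled to calcium signalling, were plated at 4000 cells/well with tetracycline and held overnight at 30 C. After no-wash calcium dye loading, compound-evoked calcium rise over 180 s flagged agonists.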
D1 potentiator – Potentiators of Human D1 Dopamine Receptor: qHTS. HEK293 TREx D1 cells, calcium flux, dopamine EC20 potentiation. potentiation, % at 10 µM. 360,000 tested, 0.036% active; in the data active = potentiation above about 30%
D1 antagonist – Antagonist of Human D 1 Dopamine Receptor: qHTS | D(1A) dopamine receptor (Homo sapiens), P21728 | HEK293 TREx D1 cells, calcium flux, dopamine EC80; active compounds read low | activity change, negative = inhibition, % at 10 µM | 360,000 tested, 3.2% active | AID 504652, 2011; in the data active = activity change below about -30%
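HEK293 T-REx cells expressing inducible, force-coupled D1 receptor; no-wash Ca dye, 30–90 min RT. Cmpd → 180 s read at 1 Hz → EC80 DA → 180 s read.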
Of the large screens only hits and unclear results are named; the others gave an inactive call; ! = not confirmed by another sample. Cut-off read from the data, not from the text of the source, unless noted: active = activation above about 30%; inactive = the rest.

CCOc1ccc(S(=O)(=O)N(CC(=O)NCCc2ccc(OC)cc2)c2ccccc2)cc1	none
O=C(NCCCN1CCOCC1)C(=O)NCC1CCCO1 (centres undefined)	none
CC1CCCC/C1=N\Nc1ccc(S(N)(=O)=O)cc1[N+](=O)[O-] (centres undefined)	D1 antagonist -30
O=C(NCCCN1CCOCC1)c1cccs1	D1 antagonist -35
COc1ccc2c(c1)cc1c(=O)n(CC(=O)NCc3ccco3)nc(C)n12	none
Cc1cc2cc(C(c3nnnn3C3CCCC3)N(Cc3cccnc3)Cc3ccco3)c(=O)[nH]c2cc1C (centres undefined)	D1 antagonist -39.3
COc1ccc2oc(-c3ccccc3)c(C(=O)N(C)C)c2c1	D1 antagonist -70.0
COc1ccccc1N1CCN(C(=O)c2cc3c(=O)n(Cc4cccs4)ccc3nc2C)CC1	none
Cc1ccc2nc(Nc3nc(=O)c4ccccc4n3C)nc(C)c2c1	D1 ag 158
CCOc1ccc(CC(=O)C2C(=O)CCCC2=O)cc1OCC	D1 antagonist -42.0
COc1ccc(OCC(O)CNC(=O)Nc2ccc(F)cc2)cc1 (centres undefined)	D1 antagonist -38
CCN1CCN(Cc2c(O)ccc3c2O/C(=C\C=C\c2ccccc2OC)C3=O)CC1	TRHR agonist 32.7, D1 ag 112.5
CCn1cc(CN2CCc3c([nH]c4ccccc34)C2c2cccc(O)c2)c(C)n1 (centres undefined)	none
CCc1ccc(Cn2c(CNS(=O)(=O)c3ccc(F)c(Cl)c3)nc3cccnc32)cc1	none
CCOC(=O)c1sc2ncn(CC(=O)Nc3ccc(C)cc3Br)c(=O)c2c1C	none
O=C(NCc1cccs1)C1CCCN(S(=O)(=O)c2cnc[nH]2)C1 (centres undefined)	none (no result: D1 potentiator)
Cc1ccc(-c2cc(C(=O)N3CCCCC3)c3ccccc3n2)cc1C	D1 ag 35
FC(F)(F)c1cc(CCN2CCNC[C@H]2Cc2cccc3ccccc23)cc(C(F)(F)F)c1	D1 ag 44.6
CCN(CC)Cc1c(O)ccc2c1O/C(=C\C=C\c1ccccc1)C2=O	D1 ag 49
COc1ccc(Nc2cc(C(=O)NCCCN3CCN(c4ccccc4F)CC3)c3ccccc3n2)c(OC)c1	D1 antagonist -42
COc1ccc(CN2C(=O)[C@@H]3C(c4ccc(F)cc4)=NO[C@@H]3C2=O)cc1	D1 antagonist -37.4
O=C(CCNS(=O)(=O)c1cccs1)NCc1ccccc1	none
CCCC(=O)O[C@]1(C(=O)COC(C)=O)CC[C@H]2[C@@H]3C[C@H](F)C4=CC(=O)C=C[C@]4(C)[C@@]3(F)[C@@H](O)C[C@@]21C	none
CCOC(=O)C1CCN(C(=O)CS(=O)(=O)Cc2nc(-c3ccccc3Cl)oc2C)CC1	D1 antagonist -40
Nc1ccc(Sc2cnn(-c3ccccc3)c(=O)c2Cl)cc1	TRHR enhancer 36.5
O=C(COC(=O)CCc1nc2ccccc2s1)Nc1cccc(S(=O)(=O)N2CCOCC2)c1	D1 antagonist -44
CCC(=O)N1CCCc2cc(S(=O)(=O)N3CCC(C(=O)Nc4ccc(F)c(F)c4)CC3)ccc21	D1 antagonist -32
COc1ccc(CCNC(=O)c2ccc3c(c2)c(C)c(C)n3Cc2ccccc2)c(OC)c1OC	none
O=C1NC(=O)/C(=C\c2ccc(Oc3cnccn3)cc2)S1	none
Cc1ccc2nc(NCCc3ccc(Cl)cc3)c3nncn3c2c1	D1 antagonist -61!
CCOc1ccc(OCC)c(S(=O)(=O)n2cnc(C)c2)c1	TRHR enhancer 32
CCCOc1ccc(OC(=O)c2c(-c3ccccc3Cl)noc2C)cc1	none
COc1ccc(/C=C/C(=O)OCC(=O)c2ccc(S(=O)(=O)N3CCCCC3)cc2)cc1OC	D1 antagonist -54.6
Cc1nonc1NC(=O)CSc1nc2c(C)cccc2cc1C#N	D1 ag 43
Cc1cc2c(s1)c1cnn(Cc3ccc(C)c(F)c3F)c(=O)c1n2C	none
Cc1cccc(/C=c2\s/c(=C\C(=O)C(C)(C)C)[nH]c2=O)c1	none
CC(C)CC(NC(=O)c1ccc(Cl)cc1)C(=O)O (centres undefined)	TRHR enhancer 33
O=C(O)Cc1cc(F)c(S(=O)(=O)N2CCN(S(=O)(=O)c3ccc4c(c3)OCCO4)CC2)cc1F	D1 antagonist -42
CNc1oc(-c2ccco2)nc1C#N	none
O=C(NC1CCN(CCc2c[nH]c3ccccc23)CC1)c1ccccc1	D1 ag 67, D1 antagonist -83
COCc1c(C(=O)N2CCc3ccccc32)oc2ccccc12	none
C(#CCN1CCC(Cc2ccccc2)CC1)COCCOCc1ccccc1	D1 antagonist -35
O=C(CN1CCOCC1)Nc1cc(C(F)(F)F)ccc1Cl	none
O=C(C1CCCN(S(=O)(=O)c2cccs2)C1)N1CCN(c2cccc(Cl)c2)CC1 (centres undefined)	none
COc1ccc(C(=O)Oc2ccc(C(c3c(C)[nH][nH]c3=O)c3c(C)[nH][nH]c3=O)cc2)cc1	none
CCOC(=O)c1cncc(C#CCOC(=O)Nc2ccc(OC(F)(F)F)cc2)c1	D1 antagonist -34
COc1ccc(C2C(C(=O)Nc3ccccc3)=C(C)Nc3nc(-c4ccc(Cl)cc4)nn32)cc1 (centres undefined)	none
COc1cc(CN(CCN(C)C)Cc2ccccc2)ccc1OCc1ccccc1	D1 antagonist -76
COCCn1c(N)c(C(=O)NS(=O)(=O)c2ccc(C)cc2)c(=O)[nH]c1=O	D1 antagonist -32
O=C(NC1CCCCC1)C(c1ccccc1)N(Cc1ccco1)C(=O)Cn1cnc2ccccc21 (centres undefined)	D1 antagonist -44.1
Cc1ccc(N(CC(=O)Nc2ccc(F)cc2F)S(=O)(=O)c2cccs2)cc1	none
Cc1nc2ccccc2cc1OCc1ccc(Cl)cc1	none
O=S(=O)(c1ccc(NC(=S)NCCc2ccccc2)cc1)N1CCOCC1	none
Cc1c(C(=O)NCc2ccccc2)sc2nc3n(c(=O)c12)CCCCC3	D1 ag 45
COc1ccc(C(=O)O)cc1S(=O)(=O)Nc1ccc(C)cc1	D1 antagonist -70
O=C(NC1CCCCCC1)C1CCN(C(=O)N2CCOc3ccc(Cl)cc32)CC1	none
COc1cc2ccccc2cc1C(=O)Nc1ccc2oc(-c3cccc(C)c3)nc2c1	none
CCS(=O)(=O)c1ncc(Cl)c(C(=O)Nc2ccc(S(=O)(=O)N(C)c3ccccc3)cc2)n1	D1 antagonist -61!
O=C(CSc1nc2ccsc2c(=O)n1Cc1ccc(F)cc1)NCc1ccc(Cl)cc1	none
Cc1csc(CNc2ncnc3ccc(-c4ccoc4)cc23)c1	D1 antagonist -62.5!
COC(=O)c1cc2oc3ccccc3c2n1Cc1nc(-c2ccccc2Cl)oc1C	none
Cn1ccnc1COc1ccc(/C=N/O)cc1	none

From PubChem
